Giardia killer: Small Molecules that selectively kill Giardia lamblia: qHTS. Giardia lamblia trophozoite viability. activity change, % at 7.66 µM, hits read low. actives 0.15% (n = 340,000). AID 540267, 2011; in the data active = activity change below about -80%; inconclusive = between about -30% and that limit;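 also: parasites exposed to compound for two days anaerobically before the ATP read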
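Compounds were tested on trophozoites seeded at 100 cells/well and held 48 hrs at 37 deg C anaerobically. An ATP-based luminescent kit measured the remaining live cells.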
PI4K2A block: qHTS for small molecular inhibitors of PI4K2A. Phosphatidylinositol 4-kinase type 2-alpha (Homo sapiens), Q9BTU6. purified PI4K2A, ADP-Glo luminescence, 1 h; active compounds read low. activity change, negative = inhibition, % at 76.9 µM. actives 0.13% (n = 420,000); in the data active = activity change below about -50%; inconclusive = mostly about -30% to -49%;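 also: -100% = wells without enzyme as full effect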
Target sequence (Q9BTU6 whole entry, looked up): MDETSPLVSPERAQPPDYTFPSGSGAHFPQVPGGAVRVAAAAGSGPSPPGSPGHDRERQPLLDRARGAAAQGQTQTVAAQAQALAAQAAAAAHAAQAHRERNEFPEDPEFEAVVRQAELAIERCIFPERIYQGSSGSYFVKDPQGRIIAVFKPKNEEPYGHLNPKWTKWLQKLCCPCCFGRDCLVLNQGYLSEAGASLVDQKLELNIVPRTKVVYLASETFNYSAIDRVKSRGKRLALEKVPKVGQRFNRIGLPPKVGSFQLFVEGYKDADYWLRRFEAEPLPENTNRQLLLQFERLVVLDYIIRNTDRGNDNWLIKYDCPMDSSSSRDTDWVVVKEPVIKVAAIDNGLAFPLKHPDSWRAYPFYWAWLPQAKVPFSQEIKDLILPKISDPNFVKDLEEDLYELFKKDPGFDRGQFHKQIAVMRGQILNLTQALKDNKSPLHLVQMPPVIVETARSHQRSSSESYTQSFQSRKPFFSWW
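In this quantitative HTS, ADP production by PI4K2A was quantified luminescently after 1 h at ambient temperature; 100 microM adenosine served as plate-quality control.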
A549 viability: Nrf2 qHTS screen for inhibitors: counterscreen for cytotoxicity. actives 0.16% (n = 390,000). A549 ARE-Fluc cells, CellTiter-Fluor viability, 18-24 h. Potency, µM (titrated, usually from 46 µM), inactives show at the highest dose activity change, negative = cytotoxicity, most hits filed as inhibitors; also: potency is read from the fitted curve at half-maximal effect
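A549 ARE_Fluc cells in 5% FBS OPTI-MEM were exposed to compounds in concentration-response for 18-24 h at 37 deg C. Viability was read by CellTiter-Fluor fluorescence (Ex 405/Em 525) after 30 min, before the luciferase read.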
KB-3-1 tox: qHTS assay for MDR1-selective chemotherapeutics: Primary screen using the parental adenocarcinoma cell KB-3-1; KB-3-1 viability, CellTiter-Glo ATP luminescence, 72 h; actives 1.4% (n = 400,000); Potency, µM (series often up to 46.1 µM), actives largely listed as cytotoxic; also: potency is read from the fitted curve at half-maximal effect; nearly all actives have a fitted effect of over 60% in size
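Cytotoxicity in the drug-sensitive parental line KB-3-1 was scored as loss of CellTiter-Glo luminescence following 72 h incubation with compound. Values come from curve fitting of normalized concentration-response data.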
KB-V1 cytotox: qHTS assay for MDR1-selective chemotherapeutics: Primary screen using the drug-selected MDR subline cells KB-V1; KB-V1 MDR cells viability, CellTiter-Glo, 72 h; Potency, µM (highest dose often 46.1 µM), actives largely listed as cytotoxic; actives 3.4% (n = 400,000); AID 1347076, 2019; also: potency is read from the fitted curve at half-maximal effect; nearly all actives have a fitted effect of over 60% in size
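qHTS viability screen in drug-selected KB-V1 MDR cells: 72 h compound treatment at 37 degrees C, ATP luminescence end point.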
Nrf2 inh: Nrf2 qHTS screen for inhibitors; A549 ARE-Fluc reporter, luciferase luminescence, 18-24 h; Potency, µM (series often up to 46 µM), for the others: at the top dose activity change, negative = inhibition, hits mostly inhibitors; actives 2.1% (n = 360,000); AID 504444, 2011; also: potency is read from the fitted curve at half-maximal effect; nearly all actives have a fitted effect of over 60% in size
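Nrf2 function is reported as luminescence of an ARE-controlled luciferase in A549 cells. Compounds were tested at several concentrations, and a CellTiter-Fluor read on the same wells flagged cytotoxicity.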
* hit, by the source's call. Shown are actives, neighbours in structure and some others; about 5.7% of the full set was active somewhere. Unless noted, calls follow the shape of the dose curve; as a rule, active = well fitted curve in the direction sought with a large enough effect; inconclusive = small, poorly fitted or top-dose-only effect, or another doubt; inactive = no such curve, though single readings can be large; an effect the other way counts as inactive or inconclusive. Unless noted, % is scaled to controls: 0 for no effect and ±100 for the full control effect.

How did Cc1ccc(Nc2nc(NCc3ccco3)nc3nccnc23)c(C)c1 do in these assays?
Giardia killer: 6.9; A549 viability: -0.4%; KB-3-1 tox: inactive; KB-V1 cytotox: inactive; Nrf2 inh: 4.6%

How did Cc1cc(NS(=O)(=O)c2ccc(NC(=O)Cc3ccccc3)cc2)no1 do in these assays?
PI4K2A block: -0.6

How did CCn1c(=O)cc(OCC(=O)Nc2ccc(C)c(F)c2)c2ccccc21 do in these assays?
PI4K2A block: -1.3; A549 viability: -6.5%; KB-3-1 tox: inactive; KB-V1 cytotox: inactive; Nrf2 inh: 16.9%

What do the screens show for `COC(=O)[C@]12C[C@H](CC(=O)NCc3cccs3)C(=O)N(Cc3ccc(Cl)cc3Cl)C1=C[C@H](C(C)C)O[C@@H]2C1CC1`?
PI4K2A block: -3.6

How did COc1ccc(C2CC(=O)Oc3c(C(CCN4CCOCC4)c4ccc5c(c4)OCO5)c(OC)cc(OC)c32)cc1 (stereo not given) do in these assays?
Giardia killer: -6.1; A549 viability: -16.0%; Nrf2 inh: -1.8%

Results for C=CCn1c(COc2ccc3c(c2)CCCC3)nnc1SCC(=O)Nc1cccc(SC)c1 ?
Giardia killer: -2.8; PI4K2A block: -8.3; A549 viability: inconclusive; KB-3-1 tox: inconclusive; KB-V1 cytotox: 14.6µM*

How did O=C(c1cc(COc2ccc3ncccc3c2)on1)N1CCCC(O)C1 (stereo not given) do in these assays?
Giardia killer: -8.1; PI4K2A block: 4.9; A549 viability: -7.0%; KB-3-1 tox: inconclusive; KB-V1 cytotox: inactive; Nrf2 inh: inconclusive

What do the screens show for `N#CC1c2ccccc2C=CN1C(=O)N(c1ccccc1)c1ccccc1` (stereo not given)?
Giardia killer: -14.4; PI4K2A block: 5.7; A549 viability: inconclusive; KB-3-1 tox: inconclusive; KB-V1 cytotox: 20.6µM*; Nrf2 inh: inconclusive

What do the screens show for `O=S(=O)(Nc1cccc(C(F)(F)F)c1)c1ccc(NS(=O)(=O)c2ccc3c(c2)OCCO3)cc1`?
PI4K2A block: -0.6; A549 viability: -6.3%; KB-3-1 tox: inactive; KB-V1 cytotox: inactive; Nrf2 inh: -14.5%

What do the screens show for `O=C(Nc1cccc([N+](=O)[O-])c1)c1ccc2ccccc2c1O`?
Giardia killer: -6.8; PI4K2A block: 3.4; A549 viability: -3.0%; KB-3-1 tox: inconclusive; KB-V1 cytotox: 4.11µM*; Nrf2 inh: inconclusive

How did O=C(OCc1cn(Cc2ccc(Cl)cc2)nn1)N1CCOCC1 do in these assays?
PI4K2A block: -0.7

How did CC(C)NC(=O)C1(C#N)C=C1c1ccccc1 (stereo not given) do in these assays?
PI4K2A block: 3.5; KB-3-1 tox: 8.2µM*; KB-V1 cytotox: inconclusive

What do the screens show for `Cc1nnc(NC(=O)CSc2nnc3scc(-c4ccc(C)c(C)c4)n23)s1`?
Giardia killer: -1.8; PI4K2A block: -0.3; A549 viability: -1.5%; KB-3-1 tox: inactive; KB-V1 cytotox: 20.6µM*; Nrf2 inh: -9.7%

What do the screens show for `COc1ccc([N+](=O)[O-])cc1NC(=O)Nc1cccc(Cl)c1`?
Giardia killer: 17.1; PI4K2A block: -0.2; A549 viability: -5.9%; KB-3-1 tox: 5.17µM*; KB-V1 cytotox: 2.91µM*; Nrf2 inh: inconclusive

Results for C=CCN1[C@H](Cc2ccccc2)COc2cc(N3CCSCC3)ccc2S1(=O)=O ?
PI4K2A block: -2.8

What do the screens show for `O=C(NCc1ccc(F)cc1)C1CCN(S(=O)(=O)c2ccc3c(c2)CCCN3C(=O)C2CCC2)CC1`?
PI4K2A block: -3.0; A549 viability: 0.4%; KB-3-1 tox: inconclusive; KB-V1 cytotox: inactive

How did O=C(CSc1ccc(-c2cccs2)nn1)Nc1cccc(F)c1 do in these assays?
PI4K2A block: -3.6; A549 viability: -0.2%; KB-3-1 tox: inconclusive; KB-V1 cytotox: inactive; Nrf2 inh: 20.6µM*

Results for CCN(CC)C(=O)CSc1nnc([C@H](Cc2c[nH]c3ccccc23)NC(=O)OC(C)(C)C)o1 ?
Giardia killer: 3.4; PI4K2A block: -1.1; A549 viability: -3.7%; KB-3-1 tox: inactive; KB-V1 cytotox: 14.6µM*; Nrf2 inh: 18.3%

Results for CCOC(=O)N1CCN(C(=O)c2cnn3c(C)c(Cc4ccc(C)cc4)c(C)nc23)CC1 ?
Giardia killer: -11.4; PI4K2A block: 7.3; A549 viability: -6.6%; KB-3-1 tox: inactive; KB-V1 cytotox: 3.66µM*; Nrf2 inh: inconclusive

Results for C=CCn1c(SCC(=O)c2ccccc2)nnc1-c1cc2ccccc2o1 ?
Giardia killer: -4.5; PI4K2A block: 3.4; A549 viability: -17.2%; KB-3-1 tox: inactive; KB-V1 cytotox: inconclusive; Nrf2 inh: -21.0%

How did Cc1cc(C)c(C#N)c(SCC2COc3ccccc3O2)n1 (stereo not given) do in these assays?
Giardia killer: -3.6; PI4K2A block: -6.9; A549 viability: 17.0%; KB-3-1 tox: inactive; KB-V1 cytotox: inactive; Nrf2 inh: 8.8%

Results for COC(=O)Cc1ccc(NC(=O)C(c2ccccc2)c2ccccc2)cc1 ?
Giardia killer: 5.4; PI4K2A block: -0.8; A549 viability: 2.2%; KB-3-1 tox: inactive; KB-V1 cytotox: 8.2µM*; Nrf2 inh: -1.7%

What do the screens show for `Cc1ccc(-c2nc(NC(=O)c3nn(C)cc3[N+](=O)[O-])sc2C)cc1`?
Giardia killer: inconclusive; PI4K2A block: -6.6; A549 viability: inconclusive; KB-3-1 tox: 4.61µM*; KB-V1 cytotox: inconclusive; Nrf2 inh: 18.4µM*

Results for CC(=O)c1ccc(N2CCN(C(=O)c3cc4c(s3)-c3ccccc3OC4)CC2)cc1 ?
PI4K2A block: -1.1; A549 viability: 6.4%; KB-3-1 tox: inactive; KB-V1 cytotox: 16.4µM*; Nrf2 inh: inconclusive

What do the screens show for `COc1ccc(C2C(C#N)=C(N)Oc3c2ccc2cccnc32)cc1OC` (stereo not given)?
Giardia killer: 11.5; PI4K2A block: -1.5; A549 viability: -11.4%; KB-3-1 tox: 2.59µM*; KB-V1 cytotox: inactive; Nrf2 inh: -2.1%

How did CCOC(=O)N1CCN(C(=O)CSCc2nc(-c3ccccc3F)oc2C)CC1 do in these assays?
Giardia killer: 14.8; PI4K2A block: -1.3; A549 viability: -8.8%; KB-3-1 tox: inconclusive; KB-V1 cytotox: inconclusive; Nrf2 inh: inconclusive

What do the screens show for `O=C(N/N=C/c1ccc([N+](=O)[O-])o1)c1cc(-c2ccncc2)nc2ccccc12`?
Giardia killer: -11.0; PI4K2A block: -1.8; A549 viability: inconclusive; KB-3-1 tox: inconclusive; KB-V1 cytotox: inconclusive

Screening results (PubChem BioAssay)
